Among all 69,000 compounds or so, about 8,600 (12%) showed an effect of 50% or more. Many of the other results were omitted from the sample, so strong results are more common in it than they were.
What follows are compounds tested on Plasmodium berghei (assay: Screen against P. berghei liver stage (PbLuc), transformed with Luciferase, at 10uM). Details: tested at 10 uM.
Format: functional, HepG2

SMILES | INHIBITION [%]
Cc1ncc2c(c1CNC(=O)C1(C)CCCCO1)CCNC2 (stereo not drawn) | 36.9
Cc1ccc(CN2C[C@@H]3CCCO[C@@H]3[C@H](N(C)Cc3ccco3)C2)s1 | -15.1
CCc1nc(C(=O)N2CCCCC2)nn1-c1ccccc1Cl | 12.7
Cc1nc(CCN2CCC(Oc3ccccc3F)CC2)cs1 | 42.5
O=C(NS(=O)(=O)Cc1ccon1)c1ccsc1 | 73.6
Cc1nc(CN2CCCC(N(C)CCc3cccs3)C2)no1 (stereo not drawn) | 3.47
Cc1nc[nH]c1CN1CCCC12CCN(c1ccccn1)CC2 | 20.9
COc1cccc(CNC(=O)CC2CSc3nc(C)c(C)c(=O)n32)c1 (stereo not drawn) | 27
COC(=O)c1c(Cl)c(C2CC2)nc2onc(C)c12 | 47.2
CNC(=O)c1cnc(/C=C/c2cc(OC)c(OC)c(OC)c2)s1 | 53.5
Cc1csc(NC(=O)c2ccc(NC(=O)N3CCOCC3)cc2)n1 | -37.4
CC(C)CC1CC(=O)Nc2c1cnn2Cc1ccco1 (stereo not drawn) | 50.2
CC(=O)NCCNC(=O)c1sc(-c2ccc(Cl)cc2)nc1C | -14.75
O=C(CCc1ccccc1)NC1CCC2(CCC(=O)N2)CC1 (stereo not drawn) | 2.58
CCOC(=O)CCNC(=O)c1cc(Cl)cc2cccnc12 | 30.5
CC(C)CCc1nc(CN2CCOC(Cn3cncn3)C2)cs1 (stereo not drawn) | 36.1
COC(=O)N1CCCCC1C(=O)N1CCCN(c2ccnc(C)c2)CC1 (stereo not drawn) | 15.9
Cc1nc(COC(=O)c2cccc3c2OCCO3)no1 | 70.1
CN1Cc2[nH]nc(COCC3CC3)c2C1 | -44.9
CCN1CCC2(CC1)C(=O)N(c1ccc(C)nc1)CCN2CC(C)C | 36.4
CC(C)c1ccc(CN2CCC3(CCCN(c4nncs4)C3)C2)cc1 (stereo not drawn) | 60.4
Cc1nn(C)c2nc(N(Cc3ccccc3)CC3CCCO3)sc12 (stereo not drawn) | 32.8
Cn1cncc1CN1CCC2(CCCN2c2ncccn2)CC1 | 16.9
CC(C)N1CCOCC2(CCCN(C(=O)c3cn(C)cn3)C2)C1 (stereo not drawn) | -27.9
O=C(NS(=O)(=O)c1ccc(C2CCCCC2)cc1)C1COCCO1 (stereo not drawn) | 46.4
CCc1ncc(C(=O)N(C)C2Cc3ccccc3C2)cn1 | -98.6
O=C(CO[C@@H]1CC[C@H]2[C@H]1OCCN2Cc1ccccn1)N1CCCC1 | 54.1

SMILES | INHIBITION [%]
CN(Cc1ccco1)C1CCC12CCN(C(=O)c1ccco1)CC2 (stereo not drawn) | -77.5
Cc1cnn(CC2CCCN2C(=O)CCc2cscn2)c1 (stereo not drawn) | 19.965
COCCNc1nc2c(c(NCCc3cccs3)n1)CCNCC2 | 28
COCCC(=O)N1CCCC1c1nccnc1Nc1ncccn1 (stereo not drawn) | 33.7
CC(C)Cc1cc(NC(=O)c2ccccn2)n(C)n1 | 37.4
Cc1nc(C)n(CC2CCCN(CCc3ccncc3)C2)n1 (stereo not drawn) | 24
Cc1cccc(OCCN2CCN(Cc3noc(C)n3)CC2)c1 | 30.6
Cn1ccnc1C1CCN(S(=O)(=O)c2ccc3c(c2)OCCO3)CC1 | 35.1
CN1CCCCc2c1nc1c(c2N)CCCC1 | 53.3
CC(NCC1(N(C)C)CCOCC1)c1ccc(Cl)cc1 (stereo not drawn) | -2.025
Cc1nc2cc(-c3nccn3C)nn2c(N2CCC(O)CC2)c1C | 12.3
CCn1cc(NC(=O)NCC(C)N(C)C2CC2)cn1 (stereo not drawn) | -62.8
Cn1cc(CN2C[C@@H]3COC[C@]3(CNC(=O)c3ccco3)C2)cn1 | 52
COc1ccc(S(=O)(=O)NCC(O)c2sccc2C)cc1C (stereo not drawn) | 6.34
COCCC(=O)N1CCC2(CCN(Cc3cccc(F)c3)C2)C1 (stereo not drawn) | 57.9
CN(C)C(=O)CN1CCC2(COCc3cnc(N4CCOCC4)nc32)C1 (stereo not drawn) | 19.4
CCOc1ccc(CNCC(O)c2ccccc2)cc1Cl (stereo not drawn) | 59.5
CCN(CC)c1ccc(C(=O)N2C[C@H]3CC[C@@H](C2)N(CCOC)C3)cc1 | 25.4
C[C@@H]1CN(CCc2ccccc2)C[C@]12CCN(CC(=O)N(C)C)C2=O | -29.5
CCn1cc(CN2CCC(CNC(C)=O)CC2)cc1C#N | 24.2
COc1cc(C2(C(=O)NC3CCN(CC4CC4)CC3)CC2)ccc1C | 25.5
COCc1cc(N(C)CCc2c(C)n[nH]c2C)ncn1 | 26.7
Cc1nn(C)c(N(C)C)c1CNCc1ccc(Cn2cncn2)cc1 | -56.7
Cc1nonc1C1CCCN1C(=O)c1cn2ccsc2n1 (stereo not drawn) | -16.6
c1ccc(N2CCCC2)c(NCc2ccncc2)c1 | 75.7
NCc1ccccc1Sc1ccc(O)cc1 | 39.4

— ChEMBL document CHEMBL4513216, “Probing the Open Global Health Chemical Diversity Library for Multistage-Active Starting Points for Next-Generation Antimalarials” (ACS Infect Dis, 2020)
